Screening data: PubChem BioAssay, National Center for Advancing Translational Sciences (NCATS)
TDP1 cell noCPT: qHTS for Inhibitors of human tyrosyl-DNA phosphodiesterase 1 (TDP1): qHTS in cells in absence of CPT; DT40 Tdp1-/- hTDP1 cells, no CPT, ATP luminescence, 48 h; AID 686978, 2013; actives 15% (n = 420,000); Potency, µM (series often up to 46.2 µM), for the others: at the top dose activity change, negative = growth inhibition, usual class: inhibitors; further: potency means the concentration at half of the fitted maximal effect; on the % scale 0 is the no-effect control and ±100 the full control effect; nearly all actives have a fitted effect of over 55% in size
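Compound effects on proliferation are scored in DT40 Tdp1-/-;hTDP1 cells in the absence of CPT. ATP levels (CellTiter-Glo luminescence) are recorded after a ≥48 hr, 37 °C incubation.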
TDP1 inh: qHTS Assay for Inhibitors of Tyrosyl-DNA Phosphodiesterase (TDP1); AID 485290, 2010; recombinant TDP1, AlphaScreen DNA substrate cleavage; actives 0.28% (n = 350,000); Potency, µM (top dose mostly 130 µM), without a hit: top-dose activity change, negative = inhibition, most hits filed as inhibitors; Tyrosyl-DNA phosphodiesterase 1 (Homo sapiens), Q9NUW8; further: potency means the concentration at half of the fitted maximal effect; on the % scale 0 is the no-effect control and ±100 the full control effect; nearly all actives have a fitted effect of over 40% in size
Target sequence (Q9NUW8 whole entry, looked up): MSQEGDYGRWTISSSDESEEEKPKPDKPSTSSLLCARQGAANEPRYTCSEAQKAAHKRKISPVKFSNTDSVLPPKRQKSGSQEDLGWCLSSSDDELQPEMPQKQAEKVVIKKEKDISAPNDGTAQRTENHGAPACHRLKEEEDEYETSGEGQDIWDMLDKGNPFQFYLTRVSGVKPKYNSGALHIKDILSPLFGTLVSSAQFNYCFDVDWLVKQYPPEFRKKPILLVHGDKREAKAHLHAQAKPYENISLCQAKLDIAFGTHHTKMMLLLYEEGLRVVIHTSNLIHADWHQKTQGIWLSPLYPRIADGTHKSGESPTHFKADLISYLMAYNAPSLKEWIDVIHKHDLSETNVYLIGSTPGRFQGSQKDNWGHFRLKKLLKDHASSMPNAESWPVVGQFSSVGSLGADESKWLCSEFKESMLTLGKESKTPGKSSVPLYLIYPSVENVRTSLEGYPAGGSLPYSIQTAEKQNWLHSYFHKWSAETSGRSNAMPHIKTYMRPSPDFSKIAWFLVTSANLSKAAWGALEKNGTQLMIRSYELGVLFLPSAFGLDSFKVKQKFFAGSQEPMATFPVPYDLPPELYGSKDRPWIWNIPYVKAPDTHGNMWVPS
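AlphaScreen read-out: signal falls as enzyme removes the 3' tyrosine-FITC from a 5'-biotinylated DNA oligo (15 nM, 5 min, RT). Enzyme was E. coli-made recombinant Tdp1 at 1 nM, exposed to compound for 15 min beforehand; beads 10 ug/ml, 10 min.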
uPA generation: qHTS for Inhibitors of Cell Surface uPA Generation; cell surface uPA generation assay, qHTS; Potency, µM (highest dose often 38.3 µM), for the others: at the top dose activity change, negative = inhibition, actives largely listed as inhibitors; actives 0.31% (n = 330,000); active means well fitted inhibition curve with a large enough effect; inconclusive means small, poorly fitted or top-dose-only effect; inactive means no such curve, though single readings can be large or run the other way; tested in mouse RAW 264.7 cells; further: potency means the concentration at half of the fitted maximal effect; on the % scale 0 is the no-effect control and ±100 the full control effect; nearly all actives have a fitted effect of over 55% in size
DT40 TDP1 CPT: qHTS for Inhibitors of human tyrosyl-DNA phosphodiesterase 1 (TDP1): qHTS in cells in presence of CPT | Potency, µM (titrated, usually from 46.2 µM), without a hit: at the top dose activity change, negative = growth inhibition, actives largely listed as inhibitors | actives 12% (n = 420,000) | chicken DT40 Tdp1-/-;hTDP1 cells + 20 nM CPT, ATP luminescence, 48 h | AID 686979, 2013; further: potency means the concentration at half of the fitted maximal effect; on the % scale 0 is the no-effect control and ±100 the full control effect; nearly all actives have a fitted effect of over 55% in size
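Cell growth measured by CellTiter-Glo luminescence after a minimum 48 h, 37 C compound exposure with 20 nM CPT in Tdp1-knockout DT40 cells stably expressing hTDP1, seeded 400/well; qHTS titration format.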
miR-21 act: qHTS Assay for Modulators of miRNAs and/orActivators of miR-21 | HeLa miR-21 FLuc reporter, luciferase, 48 h | 340,000 tested, under 10 active | Potency, µM (titrated, usually from 38.3 µM), inactives show at the top dose activity change, positive = activation, hits mostly activators;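 further: % of control where 0% means no effect; miR-21 action dims this reporter so a rising signal means less miR-21 action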
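HeLa cells stably expressing CMV-driven firefly luciferase with a downstream miR-21 binding sequence, endogenously expressing miR-21, were treated with titrations (up to about 40uM final) for 48 hours at 37 degree Celsius. Luciferase luminescence was read after lysis.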
* hit, by the source's call; ? = inconclusive; / = not tested or not shown; [ ] = dose if it differs, or a comment. Rows were chosen to be rich in hits. Some 16% of all compounds tested hit in one or more screens of this group. Unless noted, the call rests on the fitted dose curve; in most records, active means well fitted curve in the direction sought with a large enough effect; inconclusive means small, poorly fitted or top-dose-only effect, or another doubt; inactive means no such curve, though single readings can be large; an effect the other way counts as inactive or inconclusive.

SMILES	TDP1 cell noCPT	TDP1 inh	uPA generation	DT40 TDP1 CPT	miR-21 act
c1ccc(N/N=C(\Cc2nc3ccccc3[nH]2)c2ccccc2)cc1	?	9%	?	?	-57%
COc1ccc(C(C)=O)cc1CN1C(=O)C(C)ON=C1c1ccccn1 (stereo not drawn)	0%	/	/	1%	/
COc1cccc(C2CC(c3ccc(Cl)cc3Cl)Nc3nc(N)nn32)c1 (stereo not drawn)	23µM*	8%	0%	?	-13%
CCc1ccccc1NC(=O)C1CCCN(c2ncnc3onc(-c4ccc(F)cc4)c23)C1 (stereo not drawn)	?	1%	7%	?	-2%
COc1cc(CN2CCC(C(=O)NCC(C)(C)CN(C)C)CC2)ccc1OCc1ccccc1	?	/	26%	6.5µM*	-29%
Cn1c(-c2ccccc2O)cc2ccccc21	18µM*	4%	-2%	?	1%
O=C(CCl)NCc1cc(-c2ccc(Cl)cc2)no1	18µM*	6%	-19%	10µM*	?
O=C(NC(=S)NC1CC1)c1cccnc1	-1%	-3%	-1%	-1%	-2%
CCn1c(C(=O)NC2CCC(C)CC2)cc2sccc21 (stereo not drawn)	?	6%	-18%	-20%	-25%
CCOc1ccc(NS(=O)(=O)c2ccc3[nH]c4c(c3c2)CCCCC4)cc1	18µM*	6%	/	23µM*	10%
CNC(=O)C1C(=S)NC(N)=C(C#N)C1c1ccccc1 (stereo not drawn)	6.5µM*	5%	/	26µM*	0%
COc1ccc(-c2noc(Cn3c(=O)c4ccccc4n(CC(=O)Nc4cccc(OC)c4)c3=O)n2)cc1	21µM*	6%	/	?	-14%
CCCOc1ccc(CCC(=O)N/N=C/c2ccc([N+](=O)[O-])o2)cc1	-98%	5%	?	16µM*	27%
CC(C)CNC(=O)C1(C)CCCCCN1C(=O)c1cccnc1 (stereo not drawn)	-1%	/	/	-1%	/
CS(=O)(=O)N1CCN(Cc2ccc(C(F)(F)F)cc2)CC1	?	-4%	0%	-29%	10%
Cc1ccc(OCCC(=O)OCC(=O)NCCNC(=O)COC(=O)CCOc2ccc(C)cc2)cc1	-14%	/	/	-9%	/
NC(=O)C1CCCN(Cc2ccc3ccccc3c2)C1 (stereo not drawn)	-2%	/	12%	3%	-5%
Cc1ccccc1NC(=O)c1ccc2c(c1)c(C)c(C)n2Cc1ccccc1	4.1µM*	8%	/	7.3µM*	9%
COc1ccc(-c2csc3ncnc(Nc4ccc(OC)c(OC)c4)c23)cc1	8.2µM*	-6%	/	?	20%
O=C(CSc1nnc(Cc2cccs2)n1Cc1ccco1)Nc1cc(Cl)cc(Cl)c1	?	0%	7%	26µM*	14%
CCOc1ccc(NC(=O)c2cccc(S(=O)(=O)Nc3c(C)n(C)n(-c4ccccc4)c3=O)c2)cc1	?	/	10%	?	/
C[N+](C)(CC#Cc1ccccc1)CC(=O)c1ccccc1	16µM*	3%	-8%	18µM*	-3%
O=C(O)CCCC(=O)Nc1ccc(Sc2ccc([N+](=O)[O-])cc2)cc1	-11%	0%	-3%	-32%	-3%
O=C(COC(=O)c1ccc(F)c([N+](=O)[O-])c1)NC(=O)NCc1ccccc1	?	3%	-8%	21µM*	/
CCN1C(=NCCCCO)N[C@@H](c2cccc(C(F)(F)F)c2)C(C(=O)OC)=C1C	-20%	/	4%	?	0%
CC(C)=CCCC(C)CN1CCC(N2CCC(C(=O)NC(C)C)CC2)CC1 (stereo not drawn)	16µM*	-11%	?	23µM*	5%
CCOc1cc(CN2CCN(c3cccc(C(F)(F)F)c3)CC2)ccc1O	16µM*	9%	/	16µM*	1%
